Experiment [1] in a line: CEETOX_H295R_PROG: CeeTox H295R High-throughput Steroidogenesis Assay for Progesterone (PROG) (AID 2283442).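 Further: human H295R adrenal cells primed with 10 µM forskolin before dosing; progesterone secreted into medium by H295R cells measured by HPLC-MS/MS.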 As to conditions: actives raise or lower the signal. In outline: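 Steps: seed H295R cells and let them adhere overnight; prime 48 h with 10 uM forskolin; dose with compound in DMSO at 0.1% final for 48 h; extract medium steroids with MTBE; measure progesterone by LC-MS/MS. MTT viability was run in the same wells.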

Read-out in experiment [2]: Tumor necrosis factor receptor superfamily member 6 (Homo sapiens) (UniProt P25445)
Description: LTEA_HepaRG_FAS: Life Technologies and Expression Analysis (LTEA) Assay for Fas cell surface death receptor (FAS) using HepaRG (AID 2283447). The settings on record: mRNA level, 48 h; actives raise or lower the signal. In outline: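 FAS transcript level was measured by TaqMan qRT-PCR against three housekeeping genes after 48 h chemical exposure. Cells were HepaRG, 0.5% DMSO vehicle, with a top concentration of 100 uM and half-log dilutions over eight points, in duplicate.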

Read-out in experiment [3]: Fatty acid synthase (Homo sapiens) (UniProt P49327)
The experiment in a line: LTEA_HepaRG_FASN: Life Technologies and Expression Analysis (LTEA) Assay for Fatty Acid Synthase (FASN) using HepaRG (AID 2283448).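 On AC50: differentiated human HepaRG liver cells in serum-free induction medium.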 As to conditions: mRNA level, 48 h; actives raise or lower the signal. The essentials: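 Cells were plated, cultured 48 h, switched to serum-free induction medium, then dosed in duplicate (max 100 uM, half-log dilutions, 0.5% DMSO) for 48 h. RNA was then isolated and FASN quantified by qRT-PCR.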

Read-out in experiment [4]: Cyclin D2 (CCND2), CCND2 (gene 894)
The experiment in a line: LTEA_HepaRG_CCND2: Life Technologies and Expression Analysis (LTEA) Assay for Cyclin D2 (CCND2) using HepaRG (AID 2283449). As to conditions: mRNA level, 48 h; actives raise or lower the signal. The essentials: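 CCND2 transcript levels, quantified by qRT-PCR and normalised to three housekeeping genes, were fitted bidirectionally against 0.5% DMSO. HepaRG cultures were dosed 48 h in duplicate with an 8-point half-log series up to 100 uM.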

Read-out in experiment [5]: Cyclin Dependent Kinase Inhibitor 1A (CDKN1A), CDKN1A (gene 1026)
The experiment in a line: LTEA_HepaRG_CDKN1A: Life Technologies and Expression Analysis (LTEA) Assay for Cyclin Dependent Kinase Inhibitor 1A (CDKN1A) using HepaRG (AID 2283450). As to conditions: mRNA level, 48 h; actives raise or lower the signal. In outline: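 Read-out is CDKN1A mRNA by TaqMan qRT-PCR, normalized to three housekeeping genes and fitted in both directions against the DMSO baseline. Human HepaRG cells were treated 48 h with test chemicals up to 100 uM in half-log steps, 0.5% DMSO.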

Read-out in experiment [6]: catalase (CAT), CAT (gene 847)
The experiment in a line: LTEA_HepaRG_CAT: Life Technologies and Expression Analysis (LTEA) Assay for catalase (CAT) using HepaRG (AID 2283452). As to conditions: mRNA level, 48 h; actives raise or lower the signal. In outline:
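Expression of CAT was quantified by TaqMan qRT-PCR with ACTB/GAPDH/POLR2A normalization after 48 h chemical exposure of HepaRG. Eight-point half-log series, top 100 uM, in 0.5% DMSO; gain or loss fitted against vehicle.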

Read-out in experiment [7]: flavin-containing dimethylaniline monooxygenases 3 (FMO3), FMO3 (gene 2328)
Description: LTEA_HepaRG_FMO3: Life Technologies and Expression Analysis (LTEA) Assay for flavin-containing dimethylaniline monooxygenases 3 (FMO3) using HepaRG (AID 2283453). As to conditions: mRNA level, 48 h; actives raise or lower the signal. In outline:
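FMO3 transcript quantified by TaqMan qRT-PCR against three housekeeping genes after 48 h chemical exposure of HepaRG cells. Eight-point half-log series, top 100 uM, 0.5% DMSO vehicle; phenobarbital 1mM induction control; up- or down-regulation fitted.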

Read-out in experiment [8]: Cytochrome P450 (CYP1A1), CYP1A1 (gene 1543)
The experiment in a line: LTEA_HepaRG_CYP1A1: Life Technologies and Expression Analysis (LTEA) Assay for Cytochrome P450 (CYP1A1) using HepaRG (AID 2283454). As to conditions: mRNA level, 48 h; actives raise or lower the signal. The essentials:
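HepaRG, 48 h post-plating switched to serum-free induction medium; 8-pt conc-response (top 100 uM, half-log, 0.5% DMSO), duplicates, 48 h. Lysis in RLT, TaqMan qRT-PCR for CYP1A1; gain or loss vs DMSO.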

Read-out in experiment [9]: CFLAR gene, CFLAR (gene 8837)
The experiment in a line: LTEA_HepaRG_CFLAR: Life Technologies and Expression Analysis (LTEA) Assay for CFLAR gene using HepaRG (AID 2283455). The settings on record: mRNA level, 48 h; actives raise or lower the signal. The essentials: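 Transcript level by qRT-PCR (normalized to ACTB, GAPDH and POLR2A) after 48 h chemical exposure of HepaRG cells, top concentration 100 uM with half-log steps, 0.5% DMSO vehicle, duplicates; fitted bidirectionally against DMSO baseline.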

Read-out in experiment [10]: Forkhead box O1 (FOXO1), FOXO1 (gene 2308)
Description: LTEA_HepaRG_FOXO1: Life Technologies and Expression Analysis (LTEA) Assay for Forkhead box O1 (FOXO1) using HepaRG (AID 2283456). The settings on record: mRNA level, 48 h; actives raise or lower the signal. In outline: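 FOXO1 transcript quantified by qRT-PCR after 48 h chemical exposure (top 100 uM, half-log steps, 0.5% DMSO) of HepaRG cells, housekeeping-normalized (ACTB/GAPDH/POLR2A). Changes fitted in both directions relative to vehicle.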

Read-out in experiment [11]: growth arrest and DNA damage 45 (GADD45A), GADD45A (gene 1647)
Description: LTEA_HepaRG_GADD45A: Life Technologies and Expression Analysis (LTEA) Assay for growth arrest and DNA damage 45 (GADD45A) using HepaRG (AID 2283458). As to conditions: mRNA level, 48 h; actives raise or lower the signal. In outline:
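Transcript induction or loss, quantified by TaqMan qRT-PCR against three housekeeping genes, is the read-out. HepaRG cells received chemicals for 48 h across eight half-log concentrations from 100 uM in 0.5% DMSO; gain and loss fitted relative to DMSO.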

Read-out in experiment [12]: Forkhead box O3 (FOXO3), FOXO3 (gene 2309)
The experiment in a line: LTEA_HepaRG_FOXO3: Life Technologies and Expression Analysis (LTEA) Assay for Forkhead box O3 (FOXO3) using HepaRG (AID 2283459). As to conditions: mRNA level, 48 h; actives raise or lower the signal. The essentials:
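FOXO3 transcript measured by qRT-PCR (normalized to ACTB, GAPDH, POLR2A) after 48 h exposure of HepaRG cells in serum-free induction medium. Duplicates, eight half-log concentrations up to 100 uM, 0.5% DMSO; gain or loss fitted against DMSO.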

Read-out in experiment [13]: ABC Transporter (ABCB1), ABCB1 (gene 5243)
Description: LTEA_HepaRG_ABCB1: Life Technologies and Expression Analysis (LTEA) Assay for ABC Transporter (ABCB1) using HepaRG (AID 2283460). The settings on record: mRNA level, 48 h; actives raise or lower the signal. In outline: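 ABCB1 transcript level measured by TaqMan qRT-PCR against three housekeeping genes after 48 h chemical exposure of differentiated HepaRG cells. Top concentration 100 uM, half-log steps, eight points, 0.5% DMSO vehicle; bidirectional fit relative to DMSO.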

Read-out in experiment [14]: growth arrest and DNA damage 45 (GADD45B), GADD45B (gene 4616)
Description: LTEA_HepaRG_GADD45B: Life Technologies and Expression Analysis (LTEA) Assay for growth arrest and DNA damage 45 (GADD45B) using HepaRG (AID 2283461). The settings on record: mRNA level, 48 h; actives raise or lower the signal. In outline:
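HepaRG, ~100,000 cells/well, 48 h plating; serum-free induction medium; cpd 100 uM top, half-log x8, 0.5% DMSO, duplicate, 48 h; lysis in RLT, RNA isolation, qRT-PCR; norm ACTB/GAPDH/POLR2A; bidirectional fit vs DMSO.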

Read-out in experiment [15]: ABC Transporter (ABCC3), ABCC3 (gene 8714)
Description: LTEA_HepaRG_ABCC3: Life Technologies and Expression Analysis (LTEA) Assay for ABC Transporter (ABCC3) using HepaRG (AID 2283462). The settings on record: mRNA level, 48 h; actives raise or lower the signal. The essentials: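 Human HepaRG, 48 h dosing, 8-pt half-log series from 100 uM, 0.5% DMSO vehicle, duplicates. ABCC3 mRNA by TaqMan qRT-PCR, housekeeping-normalized; bidirectional curve fit vs DMSO.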

Read-out in experiment [16]: ABC Transporter (ABCB11), ABCB11 (gene 8647)
The experiment in a line: LTEA_HepaRG_ABCB11: Life Technologies and Expression Analysis (LTEA) Assay for ABC Transporter (ABCB11) using HepaRG (AID 2283463). The settings on record: mRNA level, 48 h; actives raise or lower the signal. In outline:
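ABCB11 transcript levels quantified by TaqMan qRT-PCR against three housekeeping genes after 48 h chemical exposure of HepaRG cultures. Concentrations up to 100 uM in half-log steps, 0.5% DMSO vehicle; both induction and suppression scored.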

Read-out in experiment [17]: ABC Transporter (ABCC2), ABCC2 (gene 1244)
Description: LTEA_HepaRG_ABCC2: Life Technologies and Expression Analysis (LTEA) Assay for ABC Transporter (ABCC2) using HepaRG (AID 2283464). As to conditions: mRNA level, 48 h; actives raise or lower the signal. The essentials:
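HepaRG, 48 h post-plating; serum-free induction medium; cpd 8-pt, 100 uM top, half-log, 0.5% DMSO, duplicate, 48 h. Readout: ABCC2 mRNA by qRT-PCR, norm. ACTB/GAPDH/POLR2A. Bidirectional fit vs DMSO baseline.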

Read-out in experiment [18]: Broad substrate specificity ATP-binding cassette transporter ABCG2 (Homo sapiens) (UniProt Q9UNQ0)
Description: LTEA_HepaRG_ABCG2: Life Technologies and Expression Analysis (LTEA) Assay for ABC Transporter (ABCG2) using HepaRG (AID 2283465). As to conditions: mRNA level, 48 h; actives raise or lower the signal. In outline: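 ABCG2 transcript was quantified by TaqMan qRT-PCR against three housekeeping genes in HepaRG cells. Cells were treated in duplicate for 48 h across an 8-point half-log series up to 100 uM, with 0.5% DMSO vehicle. Gain or loss versus DMSO was fit.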

Read-out in experiment [19]: Cyclin D1 (CCND1), CCND1 (gene 595)
The experiment in a line: LTEA_HepaRG_CCND1: Life Technologies and Expression Analysis (LTEA) Assay for Cyclin D1 (CCND1) using HepaRG (AID 2283451). As to conditions: mRNA level, 48 h; actives raise or lower the signal. The essentials: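 HepaRG plated 48 h, medium switched to serum-free induction medium, chemicals added in duplicate (top 100 uM, half-log steps, 0.5% DMSO) for 48 h, cells lysed, RNA measured by TaqMan qRT-PCR.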

A short description of experiment [20]: CEETOX_H295R_TESTO: CeeTox H295R High-throughput Steroidogenesis Assay for Testosterone (TESTO) (AID 2283457). The settings on record: actives raise or lower the signal. The essentials:
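H295R, passage ≤10, 48 h dosing; media extracted with MTBE → HPLC-MS/MS for testosterone; 7-pt standard curve sets LLOQ/ULOQ; bidirectional fit vs DMSO; MTT viability same wells.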

We go through four compounds from PubChem BioAssay (EPA / NIEHS).

Usually AC50 stands for the midpoint of the concentration-response curve, whichever way the signal moves.

Active and inactive are the calls of the source. How the source made its calls: active means hit-call score of the fitted dose curve at least 0.9, where 1 is the maximum; inactive means score below 0.9.

Chain of Fatty acid synthase (Homo sapiens) (P49327 whole entry, looked up): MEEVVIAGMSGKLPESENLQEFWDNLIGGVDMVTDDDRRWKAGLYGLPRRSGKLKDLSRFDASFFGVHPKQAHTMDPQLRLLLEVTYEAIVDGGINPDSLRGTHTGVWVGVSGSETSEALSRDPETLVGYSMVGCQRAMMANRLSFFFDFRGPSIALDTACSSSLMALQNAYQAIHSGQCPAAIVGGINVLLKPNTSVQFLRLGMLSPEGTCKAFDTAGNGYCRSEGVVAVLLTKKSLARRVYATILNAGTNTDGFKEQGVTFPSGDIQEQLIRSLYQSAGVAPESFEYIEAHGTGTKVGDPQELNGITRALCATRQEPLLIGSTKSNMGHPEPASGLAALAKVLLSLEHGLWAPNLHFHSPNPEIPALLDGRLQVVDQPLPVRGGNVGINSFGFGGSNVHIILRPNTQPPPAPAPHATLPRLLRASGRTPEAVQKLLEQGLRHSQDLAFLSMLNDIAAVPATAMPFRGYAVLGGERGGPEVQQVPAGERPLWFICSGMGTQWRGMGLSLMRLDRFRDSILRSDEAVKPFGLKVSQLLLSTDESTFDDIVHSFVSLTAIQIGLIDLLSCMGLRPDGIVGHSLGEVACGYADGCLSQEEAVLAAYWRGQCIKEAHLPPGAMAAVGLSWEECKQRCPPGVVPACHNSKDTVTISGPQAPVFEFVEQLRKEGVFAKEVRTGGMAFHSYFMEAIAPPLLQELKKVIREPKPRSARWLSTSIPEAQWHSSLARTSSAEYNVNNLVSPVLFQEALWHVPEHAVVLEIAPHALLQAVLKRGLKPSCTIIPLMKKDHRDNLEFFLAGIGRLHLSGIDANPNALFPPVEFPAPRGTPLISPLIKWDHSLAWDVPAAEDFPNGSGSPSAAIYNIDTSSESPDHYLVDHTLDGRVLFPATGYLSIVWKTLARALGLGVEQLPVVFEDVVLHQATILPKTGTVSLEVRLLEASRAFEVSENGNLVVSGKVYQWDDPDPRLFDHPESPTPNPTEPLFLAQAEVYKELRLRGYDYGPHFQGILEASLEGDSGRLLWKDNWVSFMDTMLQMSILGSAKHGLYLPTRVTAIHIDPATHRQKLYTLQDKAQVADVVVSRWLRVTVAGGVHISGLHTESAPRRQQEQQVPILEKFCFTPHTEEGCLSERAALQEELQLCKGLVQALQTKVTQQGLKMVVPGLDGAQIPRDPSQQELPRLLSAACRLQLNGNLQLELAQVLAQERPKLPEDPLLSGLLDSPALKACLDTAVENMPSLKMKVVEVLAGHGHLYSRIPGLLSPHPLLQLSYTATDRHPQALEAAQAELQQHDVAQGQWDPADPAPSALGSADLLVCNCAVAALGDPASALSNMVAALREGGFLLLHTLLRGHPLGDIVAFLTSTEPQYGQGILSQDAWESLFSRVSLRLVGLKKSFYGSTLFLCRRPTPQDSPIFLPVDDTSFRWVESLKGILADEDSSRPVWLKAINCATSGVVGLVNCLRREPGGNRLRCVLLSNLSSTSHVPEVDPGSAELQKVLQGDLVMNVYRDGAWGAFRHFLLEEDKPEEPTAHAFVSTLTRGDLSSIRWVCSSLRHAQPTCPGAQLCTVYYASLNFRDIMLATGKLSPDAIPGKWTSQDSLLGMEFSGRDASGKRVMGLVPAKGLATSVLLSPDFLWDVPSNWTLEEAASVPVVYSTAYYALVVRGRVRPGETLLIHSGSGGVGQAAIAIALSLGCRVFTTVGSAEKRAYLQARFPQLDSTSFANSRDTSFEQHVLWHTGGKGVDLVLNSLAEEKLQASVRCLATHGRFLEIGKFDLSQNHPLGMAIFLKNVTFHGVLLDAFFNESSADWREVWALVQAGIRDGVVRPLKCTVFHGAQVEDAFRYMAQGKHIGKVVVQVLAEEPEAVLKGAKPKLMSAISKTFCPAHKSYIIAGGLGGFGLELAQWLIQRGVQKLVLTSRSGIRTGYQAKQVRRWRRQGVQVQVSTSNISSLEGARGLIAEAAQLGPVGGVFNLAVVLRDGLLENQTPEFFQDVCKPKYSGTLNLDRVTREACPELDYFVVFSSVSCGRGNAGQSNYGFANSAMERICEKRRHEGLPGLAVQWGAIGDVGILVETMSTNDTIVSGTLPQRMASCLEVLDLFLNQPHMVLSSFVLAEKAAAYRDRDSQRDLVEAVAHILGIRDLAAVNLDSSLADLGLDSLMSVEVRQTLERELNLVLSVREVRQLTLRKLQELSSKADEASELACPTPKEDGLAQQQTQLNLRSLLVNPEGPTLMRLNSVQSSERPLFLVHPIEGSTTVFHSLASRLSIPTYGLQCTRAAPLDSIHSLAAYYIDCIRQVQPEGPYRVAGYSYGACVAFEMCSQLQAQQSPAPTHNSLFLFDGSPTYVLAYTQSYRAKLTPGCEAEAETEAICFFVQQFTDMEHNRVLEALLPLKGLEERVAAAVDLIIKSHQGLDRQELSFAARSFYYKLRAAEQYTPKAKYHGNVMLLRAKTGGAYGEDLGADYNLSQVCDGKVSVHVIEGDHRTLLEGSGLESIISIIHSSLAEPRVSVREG
Chain of Broad substrate specificity ATP-binding cassette transporter ABCG2 (Homo sapiens) (Q9UNQ0 whole entry, looked up): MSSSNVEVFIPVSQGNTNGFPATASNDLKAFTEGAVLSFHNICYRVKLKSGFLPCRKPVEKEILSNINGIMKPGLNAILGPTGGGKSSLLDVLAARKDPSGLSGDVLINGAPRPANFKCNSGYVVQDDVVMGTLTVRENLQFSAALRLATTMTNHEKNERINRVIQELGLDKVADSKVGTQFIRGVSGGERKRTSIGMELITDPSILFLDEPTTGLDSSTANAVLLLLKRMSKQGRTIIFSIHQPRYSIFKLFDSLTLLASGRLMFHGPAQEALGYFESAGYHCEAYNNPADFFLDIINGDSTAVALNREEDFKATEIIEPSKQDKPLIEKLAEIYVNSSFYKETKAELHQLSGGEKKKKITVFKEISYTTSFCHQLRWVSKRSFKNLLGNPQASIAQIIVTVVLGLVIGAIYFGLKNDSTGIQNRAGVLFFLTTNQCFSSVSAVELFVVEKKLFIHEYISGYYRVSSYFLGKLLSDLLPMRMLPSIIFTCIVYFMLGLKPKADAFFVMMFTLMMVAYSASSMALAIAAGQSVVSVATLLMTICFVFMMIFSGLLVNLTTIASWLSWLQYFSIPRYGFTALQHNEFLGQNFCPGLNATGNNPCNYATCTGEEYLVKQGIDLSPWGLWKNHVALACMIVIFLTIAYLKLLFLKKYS

As to `NC(=O)Cn1c(=O)cc(CCN2CCN(c3nccc4sccc34)CC2)c2ccc(F)cc21`, the half-maximal activity concentration (AC50) in [1] is 2.02 µM (active); in experiment [3], 29.5 µM (active); in [5], 50 µM (active); in experiment [8] it was 10.1 µM (active); in [10], 50 µM (active); in experiment [13], 36.6 µM (active). Also, the concentration at half-maximal activity (AC50) in [15] is 78.1 µM (active). The compound was classed as inactive in experiment [2], in experiment [4], in experiment [6], in [7], in [9] and in [11]. The call in experiment [12], in [14], in experiment [16], in experiment [17] and in [18] was inactive.

As for `COc1ccc(C)cc1N`, the AC50 in experiment [1] is 33.2 µM (active). In addition, the outcome in experiment [2], in experiment [3], in experiment [4], in experiment [5], in experiment [19] and in [6] was inactive. The compound was called inactive in [7], in experiment [8], in experiment [10], in experiment [20], in experiment [11] and in experiment [13]. For the same compound, the call in experiment [14], in [15], in experiment [16], in experiment [17] and in experiment [18] was inactive.

Regarding `Cc1cccc(Nc2cc(Cl)nc(SCC(=O)O)n2)c1C`, the AC50 in experiment [1] was 12.3 µM (active); in experiment [8], 50 µM (active); in [13], 50 µM (active); in experiment [17] it was 82.3 µM (active). Moreover, the result in experiment [2], in experiment [3], in [5], in experiment [6], in experiment [7] and in experiment [10] was inactive. Moreover, the call in experiment [20], in experiment [11], in experiment [14], in experiment [15], in [16] and in experiment [18] was inactive.

As for `Nc1ccc(S(=O)(=O)c2ccc(N)cc2)cc1`, the half-maximal activity concentration (AC50) in experiment [1] is 36.1 µM (active). Besides, the compound was classed as inactive in [2], in experiment [3], in experiment [4], in [5], in experiment [6] and in experiment [7]. The result in [8], in [10], in [11], in [13], in [14] and in experiment [15] was inactive. Also, the result in experiment [18] was inactive.
